High-throughput results as filed in PubChem BioAssay.
PRMT1 inh = PRMT1 methyltransferase inhibitors, primary screen, biochemical, fluorescence polarization | Protein arginine N-methyltransferase 1 (Homo sapiens), Q99873 | recombinant PRMT1, activity-based probe fluorescence polarization | inhibition, % at 2.79 µM | 370,000 compounds, 1.3% hits | AID 652257, 2013;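 active = inhibition above about 21% made by adding two undisclosed values, limit read from the data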
ALR H2O2 inh = inhibitors of human ALR sulfhydryl oxidase, primary screen, biochemical, H2O2 detection, HRP-luminol luminescence, single point; inhibition, % (no concentration beside the values); FAD-linked sulfhydryl oxidase ALR (Homo sapiens), P55789; purified ALR, DTT oxidation; AID 485317, 2010; 290,000 compounds, 3.8% hits;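 active = mean replicate inhibition above about 79%, with every replicate also reaching it, limit read from the data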
ABHD5 PLIN5 PPI = ABHD5-PLIN5 interaction inhibitors, primary screen, cell lysate, split luciferase complementation, luminescence | Split G. princeps luciferase complementation, 4 h | inhibition, % at 4 µM | 360,000 compounds, 0.78% hits;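 active = inhibition above the mean inhibition across every tested compound plus 3 SD, cut at about 22% in these data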;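 note: 0% = DMSO only wells and the 100% control is not disclosed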
rCAG binder = binders of r(CAG) RNA repeats, primary screen, biochemical, fluorescence. 370,000 compounds, 1.3% hits. r(CAG) RNA repeat, TO-PRO-1 dye displacement fluorescence. AID 651821, 2012. inhibition, % at 3 µM;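 active = inhibition above the plate cutoff, the mean of all test compounds on that plate plus 3 SD, cut at about 35% in these data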;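 note: 0% = DMSO alone and 100% = 100 µM mitoxantrone as full dye displacement; higher means more dye released from RNA so lower well fluorescence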
Rtt109 Vps75 = inhibitors of C. albicans Rtt109/Vps75 HAT, primary screen, biochemical, ThioGlo CoA-SH fluorescence, plate reader. Histone acetyltransferase RTT109 (Candida albicans (strain SC5314 / ATCC MYA-2876)), …. 330,000 compounds, 0.16% hits. inhibition, % at 34.9 µM. purified Rtt109/Vps75, 4 h;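 active = inhibition of at least 50% in every replicate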
LANA-H2A inh = blockers of LANA interaction with H2A/H2B – biochemical, FP readout, HTS, primary screen; Protein LANA1 (Human herpesvirus 8 type P (isolate GK18)), Q9QR71; cell-free LANA-H2A/H2B peptide, fluorescence polarization; inhibition, % (test concentration not listed); 320,000 compounds, 0.6% hits; AID 2629, 2010; in the data active = inhibition mostly above about 10%, no sharp cut-off; inactive = mostly below about 6.7%
Starred values were filed as active, the others as inactive; / = no result shown. A selection: hits, their analogues and other compounds. The true share with any hit is near 5.9%.

SMILES	PRMT1 inh	ALR H2O2 inh	ABHD5 PLIN5 PPI	rCAG binder	Rtt109 Vps75	LANA-H2A inh
CC1N(C)c2cc(NC(=O)c3ccco3)ccc2C1(C)C (centres undefined)	17	98*	4	-1	14	-9
CCOC(=O)C1CCCN(c2c(NCCc3ccccc3)c(=O)c2=O)C1 (centres undefined)	-4	-24	5	-2	-7	8
O=C1NN(c2ccccc2)C(=O)/C1=C\c1ccccc1	6	90*	-11	10	2	3
CN1CC=C(c2ccc(C(F)(F)F)cc2)N(c2ccccc2)C1=O	-3	/	/	4	/	/
Cc1ccc(S(=O)(=O)N2CCOCC2)cc1NC(=O)CN1CCN(C)CC1	-3	-3	10	1	-2	-3
C[C@@H]1OC(C2CCCCC2)N(C)[C@H]2C[C@H]3c4[nH]c5cccc(-c6ccccc6)c5c4CCN3C(=O)[C@@H]12 (some centres undefined)	0	/	/	3	/	/
CN(C)c1ccc(N=Cc2ccco2)cc1	/	94*	-6	/	0	1
COc1ccc2c(c1)CCC(=O)[C@H](O)C[C@H](c1ccccc1)OC2=O	4	/	-4	1	/	/
COc1ccccc1Nc1nc(C2(C)CCC(=O)O2)cs1 (centres undefined)	-3	96*	-2	-3	2	-4
CCN(CC)S(=O)(=O)c1cccc(-c2nnc(SCc3nc4ccccc4s3)o2)c1	1	-26	1	2	6	8
CCC(NC(=O)C1C2C=CC(C2)C1C(=O)O)c1ccc(C)cc1 (centres undefined)	-1	-6	-4	-1	0	104*
CCN=C1NC(CCc2ccccc2)C(C(=O)OC)=C(C)N1Cc1ccc(C(F)(F)F)cc1 (centres undefined)	0	/	/	6	/	/
O=Cc1ccc(O)c(O)c1	-3	99*	1	1	3	0
COc1ccc(S[C@]2(C(=O)N(C)C)CC(=O)N(c3ccsc3)[C@@H]2c2ccc(OC)cc2)cc1	-1	/	/	2	/	/
CC(C)c1ccc(N2C(=O)CC(Sc3nc4ccccc4o3)C2=O)cc1 (centres undefined)	23*	-2	-9	8	13	4
CC(=O)N(Cc1cc2ccccc2[nH]c1=O)c1ccc(C)cc1	3	/	4	-7	5	0
CCOC(=O)[C@]12CCCC=C1N(Cc1ccc(OC)cc1)C(=O)[C@@H]2CC(=O)N1CCCCC1	1	/	/	-1	/	/
CC(C)(CN1CCc2ccccc2C1)NS(=O)(=O)c1ccc(Cl)cc1	5	-4	7	-8	-2	25*
CCN1C(=O)/C(=C\c2ccc(F)cc2)N=C1SCC(=O)NCc1ccco1	0	95*	1	-1	3	-2
CN1CCN(C(=O)c2ccc(-c3cnn(C)c3)c3ccoc23)CC1	/	/	2	/	/	/
Cc1oc(-c2ccccc2Cl)nc1CSCC(=O)NC1CCCC1	1	/	-1	-3	14	4
Cc1cc(C(F)(F)F)nn1Cc1n[nH]c(=S)n1-c1ccc(Cl)cc1	15	11	-6	4	-8	-1
Cc1nnc(N2C(=O)C(O)=C(C(=O)c3ccco3)C2c2cccc([N+](=O)[O-])c2)s1 (centres undefined)	4	/	10	4	11	-3
CCOc1ccc(S(=O)(=O)NCCC(=O)Nc2cccc(C(=O)OC)c2)cc1	2	/	3	4	54*	1
COc1ccc(-c2nnc(Nc3nc4c(OC)cccc4s3)o2)c(OC)c1	-4	5	9	51*	4	-5
Cc1ccsc1CNC(=O)C1(C)CCN1C(C)C (centres undefined)	1	/	0	0	/	/
O=C(NCc1ccc(C(=O)NCC2CCCO2)cc1)c1cccc(Br)c1 (centres undefined)	2	/	/	-1	/	/
CC1(C)CC(=O)C(C=Nc2cccnc2)=C(O)C1	-5	/	9	-4	-1	2
COc1ccc(NC(=O)/C(C#N)=C\c2ccc(N3CCOCC3)o2)cc1	-81	80*	13	-101	-1	-47
